From PubChem BioAssay AID1159580 (chemical genetic matrix, 2015)
Several values for one entry are separate records, joined by “and”; a condition that tells them apart may be missing. Identical values can stand only once. The whole screen tested about 5,500 compounds, of which about 2,000 (36%) were called active. Not shown: some 18% with an inconclusive outcome. The list shows a part of the results. A number with no mark means an inactive call. Cut-off read from the data, not from the text of the source: active = normalized growth mostly below about 0.91 (no sharp cut-off); inconclusive = no clear call, values can overlap the other calls; inactive = mostly above about 0.92.

Test: chemical genetic growth profiling, strain panel (AID 1159580);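 note: tested at 20 µM; growth read once vehicle control cultures reached saturation at 30 °C; 1 = growth at the plate median or of vehicle wells; lower values mean less growth of the strain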
Settings: S. cerevisiae deletion strains, growth OD

In the case of `O=c1c(O)cc([C@H]2Oc3cc(O)cc(O)c3C[C@H]2O)cc2c([C@H]3Oc4cc(O)cc(O)c4C[C@H]3O)cc(O)c(O)c12`, the normalized growth (locus YAL013W, strain DEP1, hits give low values) is reported as 1.01, the normalized growth (locus YAL021C, strain ccr4, hits give low values) is reported as 1.01 and the normalized growth (locus YAL026C, strain drs2, hits give low values) is reported as 1.04. The normalized growth (locus YAL030W, strain snc1, hits give low values) was 1.04, the normalized growth (locus YBL061C, strain skt5, hits give low values) was 1.03 and the normalized growth (locus YBR009C, strain hhf1, hits give low values) was 1.04. It also gave a normalized growth (locus YBR021W, strain FUR4, hits give low values) of 1.01, a normalized growth (locus YBR023C, strain chs3, hits give low values) of 1.02 and a normalized growth (locus YBR171W, strain sec66, hits give low values) of 1.06. The normalized growth (locus YBR229C, strain ROT2, hits give low values) was 0.998, the normalized growth (locus YBR231C, strain swc5, hits give low values) was 1.02 and the normalized growth (locus YBR279W, strain paf1, hits give low values) was 1.02. The normalized growth (locus YCL011C, strain gbp2, hits give low values) was 1.04, the normalized growth (locus YCL016C, strain dcc1, hits give low values) was 1.02 and the normalized growth (locus YCL029C, strain bik1, hits give low values) was 0.998. It also gave a normalized growth (locus YCL069W, strain vba3, hits give low values) of 1.03, a normalized growth (locus YCR088W, strain abp1, hits give low values) of 1.04 and a normalized growth (locus YDL005C, strain med2, hits give low values) of 1.05. For the same compound, the normalized growth (locus YDL035C, strain GPR1, hits give low values) was 1.03, the normalized growth (locus YDL040C, strain nat1, hits give low values) was 1.04 and the normalized growth (locus YDL074C, strain BRE1, hits give low values) was 1.04. The normalized growth (locus YDL101C, strain DUN1, hits give low values) was 1.02, the normalized growth (locus YDL185W, strain tfp1, hits give low values) was 1.01 and the normalized growth (locus YDL192W, strain arf1, hits give low values) was 1. For the same compound, the normalized growth (locus YDR001C, strain nth1, hits give low values) was 1.03, the normalized growth (locus YDR069C, strain doa4, hits give low values) was 0.995 and the normalized growth (locus YDR101C, strain arx1, hits give low values) was 1.02. For the same compound, the normalized growth (locus YDR137W, strain rgp1, hits give low values) was 1.03, the normalized growth (locus YDR159W, strain sac3, hits give low values) was 1.1 and the normalized growth (locus YDR162C, strain NBP2, hits give low values) was 1.03. The normalized growth (locus YDR195W, strain ref2) was 1.04, the normalized growth (locus YDR297W, strain sur2, hits give low values) was 1.02 and the normalized growth (locus YDR318W, strain mcm21, hits give low values) was 1.02. It also gave a normalized growth (locus YDR334W, strain swr1, hits give low values) of 1.03, a normalized growth (locus YDR335W, strain msn5, hits give low values) of 1.02 and a normalized growth (locus YDR388W, hits give low values) of 0.995. The normalized growth (locus YDR392W, strain spt3, hits give low values) was 1.03, the normalized growth (locus YDR502C, strain sam2, hits give low values) was 1.03 and the normalized growth (locus YEL003W, strain gim4, hits give low values) was 1.03. It also gave a normalized growth (locus YEL037C, strain rad23, hits give low values) of 1.02, a normalized growth (locus YEL061C, strain CIN8 (second series), hits give low values) of 1.04 and a normalized growth (locus YEL061C, strain CIN8, hits give low values) of 1.01. For the same compound, the normalized growth (locus YER015W, strain faa2, hits give low values) was 1.01, the normalized growth (locus YER016W, strain bim1, hits give low values) was 1.04 and the normalized growth (locus YER110C, hits give low values) was 1.03. The normalized growth (locus YER111C, strain swi4, hits give low values) was 1.01, the normalized growth (locus YER155C, strain BEM2 (second series), hits give low values) was 1.08 and the normalized growth (locus YER155C, strain BEM2, hits give low values) was 1.05. It also gave a normalized growth (locus YER167W, strain BCK2, hits give low values) of 1.02, a normalized growth (locus YFR010W, strain ubp6, hits give low values) of 1.03 and a normalized growth (locus YGL078C, strain dbp3, hits give low values) of 1.01. For the same compound, the normalized growth (locus YGL086W, strain mad1, hits give low values) was 1.02, the normalized growth (locus YGL167C, strain pmr1, hits give low values) was 1.03 and the normalized growth (locus YGL173C, strain kem1, hits give low values) was 1.03. The normalized growth (locus YGL227W, strain vid30, hits give low values) was 1.05, the normalized growth (locus YGL240W, strain doc1, hits give low values) was 1.06 and the normalized growth (locus YGL248W, strain PDE1, hits give low values) was 0.998. For the same compound, the normalized growth (locus YGL253W, strain hxk2, hits give low values) was 1.05, the normalized growth (locus YGR135W, strain pre9, hits give low values) was 1.01 and the normalized growth (locus YGR252W, strain gcn5, hits give low values) was 1.01. It also gave a normalized growth (locus YHR013C, strain ard1, hits give low values) of 1.05, a normalized growth (locus YHR027C, strain rpn1, hits give low values) of 1.02 and a normalized growth (locus YHR030C, strain SLT2, hits give low values) of 0.985. For the same compound, the normalized growth (locus YHR079C, strain IRE1 (second series), hits give low values) was 1.02, the normalized growth (locus YHR079C, strain IRE1, hits give low values) was 0.999 and the normalized growth (locus YHR094C, strain hxt1, hits give low values) was 1.02. The normalized growth (locus YHR129C, strain ARP1, hits give low values) was 1.01, the normalized growth (locus YHR142W, strain chs7, hits give low values) was 1.05 and the normalized growth (locus YHR200W, strain rpn10, hits give low values) was 0.994. It also gave a normalized growth (locus YIL066C, strain RNR3, hits give low values) of 1.02, a normalized growth (locus YIL073C, strain SPO22, hits give low values) of 1.1 and a normalized growth (locus YIL125W, strain kgd1, hits give low values) of 1.02. The normalized growth (locus YIR030C, strain dcg1, hits give low values) was 1.01, the normalized growth (locus YJL092W, strain hpr5, hits give low values) was 1.03 and the normalized growth (locus YJL095W, strain BCK1 (second series), hits give low values) was 1.02. The normalized growth (locus YJL095W, strain BCK1, hits give low values) was 0.995 and 1.01, the normalized growth (locus YJL115W, strain asf1, hits give low values) was 1.05 and the normalized growth (locus YJL129C, strain trk1, hits give low values) was 1.14 [resistant] (active). The normalized growth (locus YJL134W, strain LCB3, hits give low values) was 1.02, the normalized growth (locus YJL154C, strain vps35, hits give low values) was 1.04 and the normalized growth (locus YJL164C, strain tpk1, hits give low values) was 1.01. The normalized growth (locus YJL166W, strain qcr8, hits give low values) was 1.05, the normalized growth (locus YJL168C, strain set2, hits give low values) was 1.02 and the normalized growth (locus YJL187C, strain SWE1 (second series), hits give low values) was 0.997. The normalized growth (locus YJR043C, strain POL32, hits give low values) was 1.03.
